Our source for the outcome and AC50 values is PubChem BioAssay (EPA / NIEHS).

The target in assay [1] is Myc proto-oncogene protein (Homo sapiens) (UniProt P01106). The assay can be described thus: ATG_Myc_CIS: Attagene CIS-FACTORIAL HepG2 Assay for human Myelocytomatosis (Myc) Proto-Oncogene Transcription Factor (AID 2282990). As to conditions: HepG2, Attagene cis-reporter transcription factor activity; actives raise or lower the signal. Put shortly:
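HepG2 cells transiently transfected with multiple cis-promoter-driven reporter transcription units, so endogenous TF activity is read. After 24 h compound exposure, reporter mRNA was quantified by RT-PCR, 6-FAM labelling, HpaI digestion and capillary electrophoresis; bidirectional fit versus DMSO.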

Assay [2] is described as follows: ATG_NF_kB_CIS: Attagene CIS-FACTORIAL HepG2 Assay for human Nuclear Factor Kappa B (NF-kB) (AID 2282991). The note with it: HepG2 Attagene cis-factorial NF-kB reporter mRNA; actives raise or lower the signal. Put shortly: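 Read-out: reporter transcript levels quantified by RT-PCR plus capillary electrophoresis of 6-FAM-labelled, HpaI-cut fragments. Transfected HepG2 cells, 24 h compound exposure, endogenous NF-kB-driven cis element; gain or loss scored versus DMSO.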

The nature of assay [3]: ATG_Oct_MLP_CIS: Attagene CIS-FACTORIAL HepG2 Assay for human Octamer-Binding Transcription Factor (Oct) (AID 2282993). The note with it: HepG2 Attagene cis-factorial Oct reporter, mRNA; actives raise or lower the signal. Put shortly:
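Multiplexed cis-reporter assay in human liver HepG2 cells, 24 h incubation. Reporter RNA amplified and labelled, then resolved by capillary electrophoresis; DMSO serves as negative control and baseline.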

Assay [4] addresses Cellular tumor antigen p53 (Homo sapiens) (UniProt P04637). The assay can be described thus: ATG_p53_CIS: Attagene CIS-FACTORIAL HepG2 Assay for human p53 Transcription Factor (AID 2282994). As to conditions: HepG2 p53 cis-element reporter, Attagene mRNA; actives raise or lower the signal. Put shortly: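 In HepG2 cells, reporter transcription units under cis-regulatory promoters were transiently introduced. Following 24 h treatment, RNA was processed to labelled, digested cDNA fragments read by capillary electrophoresis; fitting was bidirectional versus DMSO.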

For assay [5], the target named is human Peroxisome Proliferator-activated Receptor alpha (PPARa), PPARA (gene 5465) (UniProt Q07869). The assay can be described thus: ATG_PPARa_TRANS: Attagene TRANS-FACTORIAL HepG2 Assay for human Peroxisome Proliferator-activated Receptor alpha (PPARa) (AID 2283001; active = hit-call score of the fitted dose curve at least 0.9, where 1 is the maximum). In a few lines:
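Exposure: 24 h, transiently transfected HepG2 cells. Endpoint: GAL4-UAS reporter mRNA, RT-PCR with capillary electrophoresis fluorescence. Baseline: DMSO; increases fitted.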

The target of assay [6] is Peroxisome proliferator-activated receptor gamma (Homo sapiens) (UniProt P37231). The assay can be described thus: ATG_PPARg_TRANS: Attagene TRANS-FACTORIAL HepG2 Assay for human Peroxisome Proliferator-activated Receptor-gamma (PPARg) (AID 2283007; active = hit-call score of the fitted dose curve at least 0.9, where 1 is the maximum). Put shortly:
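Read-out: reporter mRNA induction, detected by fluorescence after RT-PCR and capillary electrophoresis. Transiently transfected human HepG2 liver cells carrying a chimeric NR-Gal4 construct were dosed for 24 h; activity was fitted upward relative to DMSO.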

For assay [7], the target named is Nuclear receptor subfamily 1 group I member 2 (Homo sapiens) (UniProt O75469). The assay can be described thus: ATG_PXR_TRANS: Attagene TRANS-FACTORIAL HepG2 Assay for human Pregnane X Receptor (PXR) (AID 2283008; active = hit-call score of the fitted dose curve at least 0.9, where 1 is the maximum). In a few lines:
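Multiplexed TRANS reporter panel in HepG2; this component tracks PXR-Gal4-driven reporter mRNA after 24 h dosing, measured by RT-PCR with capillary electrophoresis fluorescence, fitted against DMSO.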

The target in assay [8] is human RAR-related Orphan Receptor gamma (RORg), RORC (gene 6097) (UniProt P51449). The assay can be described thus: ATG_RORg_TRANS: Attagene TRANS-FACTORIAL HepG2 Assay for human RAR-related Orphan Receptor gamma (RORg) (AID 2283011; active = hit-call score of the fitted dose curve at least 0.9, where 1 is the maximum). In a few lines:
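Reporter transcripts from a transfected RORg-GAL4 chimera in HepG2 cells were quantified 24 h after dosing by RT-PCR, 6-FAM labelling, HpaI digestion and capillary electrophoresis; increases over DMSO baseline were fitted.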

Assay [9] concerns the target human Retinoic Acid Receptor beta (RARb), RARB (gene 5915) (UniProt P10826). The assay can be described thus: ATG_RARb_TRANS: Attagene TRANS-FACTORIAL HepG2 Assay for human Retinoic Acid Receptor beta (AID 2283004; active = hit-call score of the fitted dose curve at least 0.9, where 1 is the maximum). In a few lines:
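Induction of reporter mRNA from a chimeric RARb-Gal4 construct was measured by RT-PCR, FAM labelling, HpaI digestion and capillary electrophoresis. Measurements followed 24 h compound treatment of transiently transfected human HepG2 liver cells, with DMSO as baseline.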

The target in assay [10] is Retinoic acid receptor alpha (Homo sapiens) (UniProt P10276). The assay can be described thus: ATG_RARa_TRANS: Attagene TRANS-FACTORIAL HepG2 Assay for human Retinoic Acid Receptor alpha (RARa) (AID 2283005; active = hit-call score of the fitted dose curve at least 0.9, where 1 is the maximum). In a few lines:
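HepG2 cells transiently transfected with multiple reporter units expressing chimeric RARα-GAL4 fusion, with GAL4-UAS-driven reporters. After 24 h compound exposure, reporter mRNA induction quantified by RT-PCR and capillary electrophoresis with fluorescent labeling; gain-of-signal fitted relative to DMSO control.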

Assay [11] deals with human Retinoic Acid Receptor gamma (RARg), RARG (gene 5916) (UniProt P13631). The assay can be described thus: ATG_RARg_TRANS: Attagene TRANS-FACTORIAL HepG2 Assay for human Retinoic Acid Receptor gamma (RARg) (AID 2283009; active = hit-call score of the fitted dose curve at least 0.9, where 1 is the maximum). In a few lines:
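Gain-of-signal relative to DMSO is reported from fluorescent capillary electrophoresis of RT-PCR reporter products. These came from HepG2 cells expressing transfected RARg-GAL4 chimeras with UAS reporters, harvested 24 h after dosing.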

Assay [12] can be described thus: ATG_NRF2_ARE_CIS: Attagene CIS-FACTORIAL HepG2 Assay for human Nuclear Factor Erythroid 2 Related Factor 2 (NFR2) response to Antioxidant Response Elements (ARE) (AID 2282992). The note with it: HepG2 Attagene ARE/NRF2 reporter, transcription factor activity; actives raise or lower the signal. In a few lines: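 Using transiently transfected HepG2 cells exposed for 24 h, reporter mRNA levels were determined by RT-PCR with fluorescent primer extension and capillary electrophoresis, analysed for gain or loss of signal against DMSO.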

The target in assay [13] is human Peroxisome Proliferator-activated Receptor delta (PPARd), PPARD (gene 5467) (UniProt Q03181). The assay can be described thus: ATG_PPARd_TRANS: Attagene TRANS-FACTORIAL HepG2 Assay for human Peroxisome Proliferator-activated Receptor delta (PPARd) (AID 2283002; active = hit-call score of the fitted dose curve at least 0.9, where 1 is the maximum). Put shortly: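 HepG2 cells transiently transfected with multiplexed GAL4-UAS reporter units and exogenous chimeric NR-Gal4 proteins; 24 h compound exposure. Reporter mRNA measured by RT-PCR, 6-FAM labelling, HpaI digestion and capillary electrophoresis; gain of signal versus DMSO.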

For assay [14], the target named is human RAR-related Orphan Receptor beta (RORb), RORB (gene 6096) (UniProt Q92753). The assay can be described thus: ATG_RORb_TRANS: Attagene TRANS-FACTORIAL HepG2 Assay for human RAR-related Orphan Receptor beta (RORb) (AID 2283010; active = hit-call score of the fitted dose curve at least 0.9, where 1 is the maximum). In a few lines:
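Multiplexed transcription-factor reporter assay: HepG2 cells transiently carrying NR-Gal4/GAL4-UAS constructs, 24 h treatment, mRNA quantified by RT-PCR plus capillary electrophoresis fluorescence; activity scored as induction over DMSO.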

Assay [15] in a line: BSK_3C_TissueFactor: BioMAP Diversity Plus: 3C Assay for Tissue Factor Biomarker Activity (AID 2282997). The note with it: BioMAP 3C HUVEC, tissue factor biomarker readout; actives raise or lower the signal. Put shortly:
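Tissue factor on primary human umbilical vein endothelium was read by ELISA 24 h after dosing, gain or loss relative to DMSO. Cytotoxicity ran alongside via SRB (0.1%, TCA-fixed, 560 nm).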

Assay [16] in a line: BSK_3C_uPAR: BioMAP Diversity Plus: 3C Assay for Urokinase-type plasminogen activator receptor (uPAR) Biomarker Activity (AID 2282998). The note with it: BioMAP 3C HUVEC, uPAR biomarker ELISA; actives raise or lower the signal. In a few lines: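 Dose primary human umbilical vein endothelial cells, incubate 24 h, measure cell-surface uPAR by ELISA, then fit the signal in both directions against the DMSO negative control.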
(In general: ELISA stands for enzyme-linked immunosorbent assay.)

Assay [17] is described as follows: BSK_3C_VCAM1: BioMAP Diversity Plus: 3C Assay for Vascular cell adhesion molecule 1 (VCAM1) Biomarker Activity (AID 2282999). As to conditions: BioMAP 3C HUVEC, VCAM1 ELISA, cytokine-stimulated; actives raise or lower the signal. In a few lines:
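Vascular primary endothelium (human umbilical vein) was exposed to chemicals and assayed 24 h later. VCAM-1 levels came from ELISA, with DMSO serving as baseline for bidirectional fitting.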

Assay [18] is described as follows: BSK_4H_Eotaxin3: BioMAP Diversity Plus: 4H Assay for Eotaxin 3 Biomarker Activity (AID 2283000).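 Also: CCL26 protein level quantified by ELISA in parallel with SRB cytotoxicity check.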 The note with it: primary human endothelial cells (HUVEC); actives raise or lower the signal. In a few lines:
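Human umbilical vein endothelial cells (BSK_4H system) dosed with test chemical; Eotaxin-3 (CCL26) measured by ELISA 24 h after dosing. Bidirectional curve fitting relative to DMSO negative control as baseline.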

Read-out in assay [19]: Intercellular Adhesion Molecule 1 (ICAM1), ICAM1 (gene 3383)
The assay can be described thus: BSK_3C_ICAM1: BioMAP Diversity Plus: 3C Assay for Intercellular Adhesion Molecule 1 (ICAM1) Biomarker Activity (AID 2283003). The note with it: primary human endothelial cells (HUVEC); actives raise or lower the signal. In a few lines:
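Using DMSO as baseline, bidirectional curve fitting was applied to ICAM-1 ELISA signals from HUVEC in the 3C system, measured 24 h after compound addition.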

The nature of assay [20]: BSK_3C_Proliferation: Cell Proliferation Assessment in the BioMAP Diversity Plus: 3C Assay (AID 2283006). The note with it: primary human endothelial cells (HUVEC). In a few lines: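 Measured here: sulforhodamine B (0.1%) staining of TCA-fixed sub-confluent umbilical vein endothelial cultures 48 h post-dosing, absorbance 560 nm. DMSO served as negative control and baseline; both signal gain and loss were modelled.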

Usually AC50 stands for the concentration giving half of the maximal activity seen.

Results filed as inconclusive are left out. Calls of active or inactive are those of the source. The calls were made as follows, unless noted: active = hit-call score of the fitted dose curve at least 0.9, where 1 is the maximum; inactive = score below 0.9.

Chain of human RAR-related Orphan Receptor gamma (RORg), RORC (gene 6097) (P51449 whole entry, looked up, the tested form may be a part): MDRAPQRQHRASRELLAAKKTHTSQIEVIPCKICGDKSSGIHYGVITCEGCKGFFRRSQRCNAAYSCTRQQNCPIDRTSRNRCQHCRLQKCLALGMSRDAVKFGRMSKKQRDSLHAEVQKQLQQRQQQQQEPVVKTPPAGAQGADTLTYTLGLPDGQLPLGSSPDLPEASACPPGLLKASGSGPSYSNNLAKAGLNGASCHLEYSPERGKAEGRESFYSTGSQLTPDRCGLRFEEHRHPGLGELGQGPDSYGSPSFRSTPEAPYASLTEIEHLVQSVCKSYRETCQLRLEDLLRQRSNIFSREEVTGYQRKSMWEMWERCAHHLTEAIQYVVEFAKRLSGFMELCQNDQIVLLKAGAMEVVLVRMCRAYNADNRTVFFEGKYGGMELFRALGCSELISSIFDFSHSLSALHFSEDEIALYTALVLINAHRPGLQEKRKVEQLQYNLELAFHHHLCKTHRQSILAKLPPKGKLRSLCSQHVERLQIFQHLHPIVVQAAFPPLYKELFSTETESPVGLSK
Chain of human Retinoic Acid Receptor beta (RARb), RARB (gene 5915) (P10826 whole entry, looked up, the tested form may be a part): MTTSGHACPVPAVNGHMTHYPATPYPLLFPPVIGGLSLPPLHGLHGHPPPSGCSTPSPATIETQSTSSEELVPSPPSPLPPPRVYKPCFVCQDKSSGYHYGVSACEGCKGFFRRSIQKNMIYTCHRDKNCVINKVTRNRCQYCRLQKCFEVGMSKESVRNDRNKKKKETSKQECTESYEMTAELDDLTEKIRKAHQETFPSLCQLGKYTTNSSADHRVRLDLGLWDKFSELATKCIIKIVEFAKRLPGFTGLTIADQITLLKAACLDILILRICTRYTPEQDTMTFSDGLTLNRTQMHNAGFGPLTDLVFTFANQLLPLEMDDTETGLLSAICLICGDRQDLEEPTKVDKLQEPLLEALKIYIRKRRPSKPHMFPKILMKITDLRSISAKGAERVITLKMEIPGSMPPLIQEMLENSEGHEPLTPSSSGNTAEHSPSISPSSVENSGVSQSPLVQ
Chain of human Peroxisome Proliferator-activated Receptor alpha (PPARa), PPARA (gene 5465) (Q07869 whole entry, looked up, the tested form may be a part): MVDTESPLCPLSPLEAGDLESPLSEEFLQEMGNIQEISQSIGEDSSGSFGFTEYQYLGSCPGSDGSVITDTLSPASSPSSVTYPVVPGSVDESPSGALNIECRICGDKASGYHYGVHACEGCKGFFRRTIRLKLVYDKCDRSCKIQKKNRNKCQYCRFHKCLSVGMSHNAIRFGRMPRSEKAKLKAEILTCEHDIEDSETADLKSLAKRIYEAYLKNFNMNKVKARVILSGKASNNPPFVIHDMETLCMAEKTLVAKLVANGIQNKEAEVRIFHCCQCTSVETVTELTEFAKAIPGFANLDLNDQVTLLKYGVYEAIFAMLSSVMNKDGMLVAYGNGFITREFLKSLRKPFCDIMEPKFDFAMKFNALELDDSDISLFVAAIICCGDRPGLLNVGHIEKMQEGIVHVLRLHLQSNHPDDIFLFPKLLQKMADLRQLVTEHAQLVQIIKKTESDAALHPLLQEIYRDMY
Chain of Myc proto-oncogene protein (Homo sapiens) (P01106 whole entry, looked up): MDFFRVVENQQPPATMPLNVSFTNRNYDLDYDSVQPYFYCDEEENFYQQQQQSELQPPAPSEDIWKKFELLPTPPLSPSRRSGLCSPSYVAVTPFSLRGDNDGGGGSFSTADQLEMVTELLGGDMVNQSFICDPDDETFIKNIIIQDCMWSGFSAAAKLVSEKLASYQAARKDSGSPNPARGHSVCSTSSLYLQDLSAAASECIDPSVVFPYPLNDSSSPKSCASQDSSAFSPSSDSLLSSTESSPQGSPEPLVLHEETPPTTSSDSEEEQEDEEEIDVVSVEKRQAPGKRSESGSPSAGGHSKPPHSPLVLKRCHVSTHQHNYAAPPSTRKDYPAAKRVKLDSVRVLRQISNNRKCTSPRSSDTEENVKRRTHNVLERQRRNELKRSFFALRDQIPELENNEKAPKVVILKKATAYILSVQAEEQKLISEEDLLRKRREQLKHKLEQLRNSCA
Chain of Nuclear receptor subfamily 1 group I member 2 (Homo sapiens) (O75469 whole entry, looked up, the tested form may be a part): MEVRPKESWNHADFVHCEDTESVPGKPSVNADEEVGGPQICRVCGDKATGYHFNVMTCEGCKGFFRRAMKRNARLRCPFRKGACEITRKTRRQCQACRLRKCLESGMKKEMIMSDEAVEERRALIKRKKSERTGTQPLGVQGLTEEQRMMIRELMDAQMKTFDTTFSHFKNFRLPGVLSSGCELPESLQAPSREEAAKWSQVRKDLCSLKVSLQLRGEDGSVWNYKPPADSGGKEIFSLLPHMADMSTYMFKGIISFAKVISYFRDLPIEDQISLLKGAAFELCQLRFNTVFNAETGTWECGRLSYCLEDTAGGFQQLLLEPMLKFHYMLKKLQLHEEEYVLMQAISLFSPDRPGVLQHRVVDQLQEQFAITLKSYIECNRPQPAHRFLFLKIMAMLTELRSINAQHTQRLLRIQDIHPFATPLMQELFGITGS
Chain of Peroxisome proliferator-activated receptor gamma (Homo sapiens) (P37231 whole entry, looked up, the tested form may be a part): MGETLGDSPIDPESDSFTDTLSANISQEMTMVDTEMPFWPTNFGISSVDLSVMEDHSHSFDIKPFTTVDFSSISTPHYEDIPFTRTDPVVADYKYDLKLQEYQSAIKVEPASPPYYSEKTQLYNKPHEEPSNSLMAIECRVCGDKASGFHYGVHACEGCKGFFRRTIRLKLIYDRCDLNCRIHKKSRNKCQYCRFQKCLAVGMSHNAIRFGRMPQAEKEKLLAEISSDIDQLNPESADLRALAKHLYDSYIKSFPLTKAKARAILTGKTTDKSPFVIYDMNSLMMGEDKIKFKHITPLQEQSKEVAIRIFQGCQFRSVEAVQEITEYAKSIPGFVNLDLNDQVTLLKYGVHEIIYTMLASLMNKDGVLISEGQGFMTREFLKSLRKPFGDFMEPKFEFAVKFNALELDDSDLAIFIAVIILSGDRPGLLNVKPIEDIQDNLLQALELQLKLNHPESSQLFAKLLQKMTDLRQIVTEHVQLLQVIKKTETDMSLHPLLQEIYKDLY
Chain of human Retinoic Acid Receptor gamma (RARg), RARG (gene 5916) (P13631 whole entry, looked up, the tested form may be a part): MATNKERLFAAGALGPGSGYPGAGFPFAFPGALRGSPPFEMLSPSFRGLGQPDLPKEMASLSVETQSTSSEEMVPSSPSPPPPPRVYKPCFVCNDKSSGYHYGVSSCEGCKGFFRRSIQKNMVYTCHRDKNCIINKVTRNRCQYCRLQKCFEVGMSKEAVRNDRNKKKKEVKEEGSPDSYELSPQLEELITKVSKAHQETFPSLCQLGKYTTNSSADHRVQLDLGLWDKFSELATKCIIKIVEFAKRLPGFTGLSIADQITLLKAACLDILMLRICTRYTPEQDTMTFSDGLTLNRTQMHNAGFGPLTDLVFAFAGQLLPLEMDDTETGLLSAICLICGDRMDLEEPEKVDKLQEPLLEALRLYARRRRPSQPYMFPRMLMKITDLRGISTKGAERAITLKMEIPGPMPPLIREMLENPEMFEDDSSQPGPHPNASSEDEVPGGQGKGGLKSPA
Chain of human Peroxisome Proliferator-activated Receptor delta (PPARd), PPARD (gene 5467) (Q03181 whole entry, looked up, the tested form may be a part): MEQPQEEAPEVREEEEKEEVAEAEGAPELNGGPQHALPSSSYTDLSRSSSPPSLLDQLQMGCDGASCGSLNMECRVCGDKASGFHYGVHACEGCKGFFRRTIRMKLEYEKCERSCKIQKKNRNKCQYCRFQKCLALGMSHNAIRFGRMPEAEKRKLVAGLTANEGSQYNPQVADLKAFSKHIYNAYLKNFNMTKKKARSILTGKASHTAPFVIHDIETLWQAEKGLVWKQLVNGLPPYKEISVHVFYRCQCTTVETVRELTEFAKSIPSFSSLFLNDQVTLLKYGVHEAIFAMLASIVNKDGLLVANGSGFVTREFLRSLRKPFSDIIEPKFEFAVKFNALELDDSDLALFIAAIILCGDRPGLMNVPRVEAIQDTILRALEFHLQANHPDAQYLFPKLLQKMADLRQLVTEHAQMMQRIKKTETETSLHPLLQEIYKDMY
Chain of Retinoic acid receptor alpha (Homo sapiens) (P10276 whole entry, looked up, the tested form may be a part): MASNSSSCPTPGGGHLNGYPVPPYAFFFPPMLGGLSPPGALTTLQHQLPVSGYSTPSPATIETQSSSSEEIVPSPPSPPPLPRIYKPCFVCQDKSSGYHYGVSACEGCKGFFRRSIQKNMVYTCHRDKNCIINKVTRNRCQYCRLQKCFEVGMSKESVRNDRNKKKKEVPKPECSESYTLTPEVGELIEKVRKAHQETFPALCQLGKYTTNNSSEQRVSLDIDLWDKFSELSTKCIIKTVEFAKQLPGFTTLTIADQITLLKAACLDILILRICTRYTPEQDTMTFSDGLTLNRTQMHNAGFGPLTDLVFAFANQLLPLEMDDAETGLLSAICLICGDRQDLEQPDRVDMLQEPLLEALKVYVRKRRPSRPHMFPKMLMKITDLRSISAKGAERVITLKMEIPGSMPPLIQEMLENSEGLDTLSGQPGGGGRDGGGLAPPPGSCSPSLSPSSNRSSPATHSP
Chain of Cellular tumor antigen p53 (Homo sapiens) (P04637 whole entry, looked up, the tested form may be a part): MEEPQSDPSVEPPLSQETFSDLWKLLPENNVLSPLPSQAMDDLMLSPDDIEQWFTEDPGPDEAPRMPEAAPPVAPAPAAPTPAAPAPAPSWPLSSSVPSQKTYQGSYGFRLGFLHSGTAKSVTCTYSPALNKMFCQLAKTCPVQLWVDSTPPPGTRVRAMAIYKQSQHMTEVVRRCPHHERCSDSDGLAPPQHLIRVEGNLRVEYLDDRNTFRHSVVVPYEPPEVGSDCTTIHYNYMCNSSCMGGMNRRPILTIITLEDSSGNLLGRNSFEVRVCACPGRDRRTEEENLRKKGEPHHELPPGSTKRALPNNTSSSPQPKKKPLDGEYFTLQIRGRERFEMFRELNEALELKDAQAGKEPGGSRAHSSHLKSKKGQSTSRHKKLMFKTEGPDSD

`Cc1ccc(OC(=O)c2ccccc2O)cc1`: the molecule was called inactive in [1], in assay [2], in [3], in [4], in [5] and in [6]. In addition, the call in assay [7] and in assay [8] was inactive.

Regarding `O=C(O)c1cccnc1C(=O)O`, the molecule was classed as inactive in assay [1], in assay [2], in assay [3], in assay [4], in [9] and in [10]. Further, the outcome in [11] was inactive.

With `Nc1ccc(NCCO)c([N+](=O)[O-])c1`, the molecule was called inactive in [1], in assay [3], in assay [4], in [13], in assay [6] and in assay [11]. In addition, the result in [14] was inactive. Also, the AC50 in [12] is 24.1 µM (active).

As for `IC(I)I`, the molecule was called inactive in assay [1], in assay [12], in assay [3], in [4], in [15] and in assay [16]. Also, the outcome in assay [17], in assay [18], in [5], in [13], in assay [19] and in assay [9] was inactive. The molecule was called inactive in assay [10], in assay [20], in assay [6], in assay [7], in assay [11] and in assay [8].

`CC(C)OCCO`: the outcome in assay [1], in [12], in assay [3], in assay [4], in assay [9] and in assay [7] was inactive. The molecule was classed as inactive in [8].

In the case of `CCCCC1(COC(=O)CCC(=O)O)C(=O)N(c2ccccc2)N(c2ccccc2)C1=O`, the molecule was classed as inactive in assay [1], in [12], in assay [3], in assay [4], in assay [6] and in assay [8]. Also, in assay [7], the AC50 is 28 µM (active).

In the case of `CCCCOC(=O)CCCCCCCC(=O)OCCCC`, the result in assay [1], in [12], in assay [3], in assay [4], in assay [15] and in assay [16] was inactive. Further, the result in [17], in assay [18], in assay [5], in assay [19] and in [20] was inactive.

For `CC=CC=CCOC(=O)C(C)C`, the result in assay [1], in assay [3], in assay [4], in assay [5], in assay [7] and in assay [8] was inactive. The results for the AC50 in [12] and in [6] were 27.1 µM (active) and 11.1 µM (active), respectively.

As to `CC=Cc1ccc(OCC)c(O)c1`, the molecule was classed as inactive in [1], in assay [12], in [3], in assay [4], in assay [15] and in assay [16]. Further, the outcome in assay [17], in assay [18], in assay [5], in assay [19] and in assay [20] was inactive. Besides, the AC50 in assay [6] is 31.8 µM (active); in assay [7], 53.6 µM (active).

As for `C=CC(=C)CCCC(C)(C)OC(C)=O`, the call in assay [1], in assay [2], in [5], in assay [9], in assay [6] and in assay [7] was inactive. Also, the molecule was classed as inactive in assay [8].

As for `CCCCCCOC(=O)CCC`, the result in [1], in [12], in assay [3], in assay [4], in assay [9] and in [10] was inactive. Besides, the molecule was classed as inactive in assay [11]. The AC50 in assay [7] was 15.1 µM (active).

With `Cc1occc(=O)c1OC(=O)C(C)C`, the molecule was classed as inactive in assay [1], in assay [12], in assay [3], in assay [4], in assay [5] and in [13]. For the same molecule, the outcome in [14] was inactive.
